Measurements published in the supplement of paper PMC6555819.

Columns and labels:
Assay in all cases: PBM binding z-score (relative to random genomic background probes); higher = stronger binding; sequences stand for … in GC…GCGATTGACAGCGTAGAATGAAGG
[1] = tested on: FXR:RXRa (NR concentration 270 nM, RXRa partner concentration 90 nM)
Outline: (§1)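 Ligand-free nuclear receptor dimers were applied to custom Agilent 4×180K protein-binding microarrays whose double-stranded probes carried direct-repeat seeds, single-nucleotide variants, half-site ablations and random human genomic background sequences in 34-nt variable regions. Incubation lasted 1 h. Binding z-scores were computed against the random background probes from regression-normalized fluorescence.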

[2] = tested on: LXRa:RXRa (NR concentration 270 nM, RXRa partner concentration 90 nM)
Outline: as §1

[3] = tested on: LXRa homodimer (NR concentration 270 nM)
Outline: as §1

[4] = tested on: LXRb:RXRa (NR concentration 270 nM, RXRa partner concentration 90 nM)
Outline: as §1

[5] = tested on: LXRb homodimer (NR concentration 270 nM)
Outline: as §1

[6] = tested on: PPARa:RXRa (NR concentration 270 nM, RXRa partner concentration 90 nM)
Outline: as §1

[7] = tested on: PPARg:RXRa (NR concentration 180 nM, RXRa partner concentration 90 nM)
Outline: as §1

[8] = tested on: PPARg:RXRa 270nM:90nM, anti-RXR (NR concentration 270 nM, RXRa partner concentration 90 nM)
Outline: as §1

[9] = tested on: PPARg:RXRa 30nM:10nM, anti-RXR (NR concentration 30 nM, RXRa partner concentration 10 nM)
Outline: as §1

[10] = tested on: PPARg:RXRa 90nM:30nM, anti-RXR (NR concentration 90 nM, RXRa partner concentration 30 nM)
Outline: as §1

[11] = tested on: PPARg:RXRa DBDmut IVT, anti-RXR (DBD mutation: RXRa K156A/R161A, NR concentration 270 nM, RXRa partner concentration 90 nM)
Outline: as §1

[12] = tested on: PPARg:RXRa IVT, anti-PPARg (NR concentration 270 nM, RXRa partner concentration 90 nM)
Outline: as §1

[13] = tested on: PPARg DBDmut IVT, anti-PPARg (DBD mutation: PPARg1 K132A/R137A, NR concentration 270 nM)
Outline: as §1

[14] = tested on: PPARg homodimer (NR concentration 180 nM)
Outline: as §1

[15] = tested on: PXR:RXRa (NR concentration 270 nM, RXRa partner concentration 90 nM)
Outline: as §1

[16] = tested on: PXR homodimer (NR concentration 270 nM)
Outline: as §1

[17] = tested on: RARa:RXR (NR concentration 270 nM, RXRa partner concentration 90 nM)
Outline: as §1

[18] = tested on: RARa homodimer (NR concentration 270 nM)
Outline: as §1

[19] = tested on: RARb:RXRa (NR concentration 270 nM, RXRa partner concentration 90 nM)
Outline: as §1

Sequence | PBM binding z-score [1] | PBM binding z-score [2] | PBM binding z-score [3] | PBM binding z-score [4] | PBM binding z-score [5] | PBM binding z-score [6] | PBM binding z-score [7] | PBM binding z-score [8] | PBM binding z-score [9] | PBM binding z-score [10] | PBM binding z-score [11] | PBM binding z-score [12] | PBM binding z-score [13] | PBM binding z-score [14] | PBM binding z-score [15] | PBM binding z-score [16] | PBM binding z-score [17] | PBM binding z-score [18] | PBM binding z-score [19]
ATATGTAGGTTAGGGTCATTCATAAAGTAGGGAA | 5.45 | 4.03 | 1.6 | 4.64 | 1.55 | 5.93 | 8.24 | 6.58 | 4.58 | 6.47 | 6.2 | 7.14 | 4.07 | 4.85 | 4.73 | 2.83 | 4.99 | 2.19 | 3.63
CGAACTGGGTCACCAGGACAGTGAAGAGGTTGGA | 3.32 | 1.63 | -0.247 | 1.24 | -0.906 | 4.99 | 8.62 | 6.73 | 4.52 | 6.31 | 7.66 | 8.73 | 1.6 | 1.47 | 1.55 | -0.358 | 2.52 | -0.049 | 3.73
CGAACTAGGTCAAAGGACTGTGAAAGGCGACGTA | 3.86 | 2.36 | -0.238 | 1.58 | -0.452 | 4.89 | 9.38 | 7.84 | 7.28 | 8.69 | 8.23 | 8 | 0.977 | 1.41 | 0.827 | -0.596 | 1.86 | -0.095 | 3.58
CGAACTAGGTCATAGGACAGTGAAAGGCGACGTA | 3.51 | 2.47 | 0.169 | 1.66 | -0.283 | 5.07 | 9.06 | 7.62 | 6.41 | 7.72 | 7.81 | 8.5 | 0.801 | 1.9 | 1.2 | -0.212 | 2.17 | 0.173 | 3.5
CGAACTAGGTCACCCGGACAGTGAAGAGGTTGGA | 3.91 | 2.15 | 0.102 | 1.65 | 0.00893 | 4.76 | 8.61 | 6.77 | 4.46 | 6.25 | 8.23 | 8.41 | 0.442 | 2.42 | 1.55 | 0.0197 | 2.64 | 0.174 | 4.22
CGAACTAGGCCAAAGGACAGTGAAAGGCGACGTA | -0.669 | -0.893 | -0.542 | -0.756 | -1.2 | 2.97 | 6.79 | 6.81 | 5.3 | 7.2 | 5.96 | 5.66 | -0.194 | 0.351 | -0.549 | -0.424 | -0.24 | -0.451 | 1.33
CGAACTAGCTCAAAGGACAGTGAAAGGCGACGTA | -0.37 | -0.67 | -0.493 | -0.766 | -0.633 | 0.188 | 1.06 | 2.13 | 0.533 | 1.99 | -0.134 | -0.285 | -0.415 | 0.163 | -0.639 | -0.457 | -0.276 | 0.225 | 0.694
CGAACTAGGTCACAAGGACAGTGAAGAGGTTGGA | 3.87 | 2.13 | 0.193 | 1.57 | -0.115 | 5.01 | 8.73 | 7.01 | 4.93 | 6.82 | 8.39 | 9.03 | 1.5 | 3.52 | 1.25 | 0.516 | 2.14 | 0.713 | 4.09
CGACCTAGGTCAAAGGACAGTGAAAGGCGACGTA | 5.01 | 3.27 | -0.141 | 2.32 | -0.298 | 4.33 | 5.72 | 5.68 | 3.14 | 4.92 | 3.69 | 4 | -0.949 | 1.74 | 1.42 | -0.567 | 2.9 | -0.132 | 4.05
CGAACTAGGTCAAAGGACAGGGAAAGGCGACGTA | 4.04 | 2.31 | -0.139 | 1.77 | -0.371 | 5.35 | 10.4 | 8.79 | 8.45 | 9.16 | 7.68 | 8.19 | 4.37 | 2.31 | 0.895 | -0.253 | 2.37 | 0.0193 | 3.9
CGAACTAGCTCACCAGGACAGTGAAGAGGTTGGA | -0.472 | -0.64 | -0.125 | -0.561 | -0.585 | -0.517 | 0.165 | -0.517 | -0.602 | -0.751 | 0.166 | -0.411 | 0.212 | -0.0125 | -0.706 | -0.202 | -0.594 | -0.478 | -0.409
ATATGTAGGTTCGGGTCATTCAGAAAGTAGGGAA | 3.32 | 2.84 | 1.01 | 3.38 | 1.52 | 4.37 | 4.22 | 4.12 | 1.6 | 3.34 | 3.06 | 4.01 | 1.7 | 2.61 | 3.53 | 1.57 | 3.97 | 1.72 | 2.5
ATATTTAGGTTAGGGTCATTCAGAAAGTAGGGAA | 4.69 | 4.1 | 1.88 | 4.8 | 3.1 | 5.27 | 6.6 | 5.63 | 3.17 | 5.27 | 5.81 | 5.68 | 3.04 | 4.04 | 4.34 | 2.43 | 4.64 | 4.29 | 3.73
CGAACTAGGACACCAGGACAGTGAAGAGGTTGGA | -0.0401 | -0.43 | -0.083 | -0.854 | -0.923 | 0.865 | 2.08 | 1.33 | 0.527 | 0.812 | 6.02 | 5.32 | -0.0745 | 0.381 | -0.661 | -0.233 | -0.0962 | 0.279 | 0.552
ATATGTAGGATAGGGTCATTCAGAAAGTAGGGAA | 3.78 | 3.12 | 0.63 | 3.55 | 1.08 | 4.62 | 4.04 | 3.78 | 1.71 | 3.29 | 2.75 | 3.63 | 1.68 | 2.36 | 3.47 | 1.46 | 4.19 | 1.52 | 2.69
